Data from PubChem BioAssay.

Experiments:
[1] = system: Human papillomavirus type 1a protein E7 (residues 44-93); assay: small molecules binding HPV E7 44-93 – biochemical, small-molecule microarray, residues 44-93, 635 nm fluorescence, primary screen (AID 1108); conditions: fluorescence 635 nm, higher = more signal;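 also: E7 fragment applied at 1 µg/mL in TBST for 1 h at 4 C; score combines spot fluorescence with its signal to noise ratio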
[2] = hepatitis C replication reporter changes, two-sided – Huh7 cells, luciferase reporter, HCV replication inhibitor project, primary screen (AID 1109); conditions: Huh7 HCV replicon luciferase reporter, 48 h; higher = more signal;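 also: huh7 hepatoma cells harbouring a luciferase neomycin HCV replicon reporter; luciferase luminescence as measure of HCV replicon replication; test concentration not given here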
[3] = molecular target: Left-right determination factor 2 (Homo sapiens) (UniProt O00292); assay: small molecules binding LEFTY2 protein – biochemical, small-molecule microarray, 635 nm fluorescence scan, primary screen (AID 1110); conditions: higher = more signal
Chain of Left-right determination factor 2 (Homo sapiens) (O00292 whole entry, looked up): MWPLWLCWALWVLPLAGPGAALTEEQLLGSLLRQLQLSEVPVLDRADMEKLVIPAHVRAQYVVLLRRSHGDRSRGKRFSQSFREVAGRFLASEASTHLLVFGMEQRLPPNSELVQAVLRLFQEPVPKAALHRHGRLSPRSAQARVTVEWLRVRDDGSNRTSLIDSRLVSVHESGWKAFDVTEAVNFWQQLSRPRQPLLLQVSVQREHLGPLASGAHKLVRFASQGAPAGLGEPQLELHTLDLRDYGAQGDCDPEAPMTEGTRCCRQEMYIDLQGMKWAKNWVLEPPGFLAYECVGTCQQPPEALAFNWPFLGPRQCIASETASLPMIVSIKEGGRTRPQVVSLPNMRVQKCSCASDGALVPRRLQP

[4] = molecular target: Calmodulin-1 (Homo sapiens) (UniProt P0DP23); assay: small molecules binding calmodulin-1 with EGTA – biochemical, small-molecule microarray, Cy5-labelled CALM1, profiling panel (AID 1111); conditions: Cy5-CALM1 binding fluorescence, higher = more signal;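 also: labelled calmodulin applied in Tris saline Tween buffer holding calcium plus EGTA and DTT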
[5] = molecular target: Calmodulin-1 (Homo sapiens) (UniProt P0DP23); assay: small molecules binding Ca-loaded calmodulin-1 – biochemical, small-molecule microarray, Cy5-labelled CALM1, plus calcium, artefact control for SMM control-protein annotation, profiling panel (AID 1112); conditions: Cy5-CALM1 binding fluorescence, higher = more signal;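 also: score merges spot fluorescence with signal to noise from triplicate slides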
[6] = probe aWnt5a binding to arrayed compounds – biochemical, biotinylated probe, 635/667 nm fluorescence, primary screen (AID 1113); conditions: small-molecule microarray, higher = more signal;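 also: score merges 667 nm fluorescence intensity with signal-to-noise per printed feature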
[7] = probe aShh binding to arrayed compounds – biochemical, biotinylated probe, 635/667 nm fluorescence, primary screen (AID 1114); conditions: small-molecule microarray, higher = more signal;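 also: probe is biotin-labelled aShh protein from a stem cell growth factor screen; measures binding of labelled protein to compounds printed on the slide; score merges feature fluorescence at 667 nm with signal-to-noise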
[8] = probe aNog binding to arrayed compounds – biochemical, biotinylated probe, 635/667 nm fluorescence, primary screen (AID 1115); conditions: small-molecule microarray, higher = more signal;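 also: probe is biotinylated aNog protein used at 0.15 µg/mL for 1 h at 4 C; z-score combines 667 nm fluorescence of each spot with its signal to noise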
[9] = molecular target: Torsin-1A-interacting protein 1 (Homo sapiens) (UniProt Q5JTV8); assay: compound microarray binding of lysate hLAP1 – cell lysate, small-molecule microarray, COS7 lysate, 635/667 nm fluorescence, primary screen (AID 1116); conditions: 635 nm fluorescence, higher = more signal
Chain of Torsin-1A-interacting protein 1 (Homo sapiens) (Q5JTV8 whole entry, looked up): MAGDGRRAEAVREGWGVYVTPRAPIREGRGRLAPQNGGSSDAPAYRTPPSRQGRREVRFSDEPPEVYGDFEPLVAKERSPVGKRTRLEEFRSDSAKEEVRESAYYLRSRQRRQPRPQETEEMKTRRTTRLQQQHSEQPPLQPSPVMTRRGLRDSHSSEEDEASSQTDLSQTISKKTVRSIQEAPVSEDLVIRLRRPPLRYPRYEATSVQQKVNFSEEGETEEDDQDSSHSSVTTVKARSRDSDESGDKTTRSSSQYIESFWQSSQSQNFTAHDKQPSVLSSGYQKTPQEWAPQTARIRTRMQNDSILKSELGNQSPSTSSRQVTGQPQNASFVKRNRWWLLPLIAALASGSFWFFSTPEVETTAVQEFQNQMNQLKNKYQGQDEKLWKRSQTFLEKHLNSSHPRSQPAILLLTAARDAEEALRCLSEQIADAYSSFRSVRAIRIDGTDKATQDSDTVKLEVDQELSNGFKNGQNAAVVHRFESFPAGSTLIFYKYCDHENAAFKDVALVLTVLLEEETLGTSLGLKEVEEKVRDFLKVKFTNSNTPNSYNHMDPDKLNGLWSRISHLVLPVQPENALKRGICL

[10] = molecular target: Alpha-bungarotoxin (Bungarus multicinctus) (UniProt P60615); assay: compounds binding labelled alpha-BTX control protein – biochemical, small-molecule microarray, Alexa647 label, 635/667 nm fluorescence, artefact control for SMM control protein annotation, profiling panel (AID 1117); conditions: alpha-BTX-A647 binding fluorescence, higher = more signal
Chain of Alpha-bungarotoxin (Bungarus multicinctus) (P60615 whole entry, looked up): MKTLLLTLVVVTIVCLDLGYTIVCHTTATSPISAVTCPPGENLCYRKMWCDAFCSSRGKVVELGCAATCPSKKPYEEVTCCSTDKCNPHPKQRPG

## COc1ccc([Si](C)(C)[C@H]2[C@H](CCO)O[C@@]3(C(=O)N(Cc4ccccc4)c4ccc(N5CCCCC5=O)cc43)[C@@H]2C)cc1
[1]
  composite z-score: 0.668
[2]
  z-score: -5.03
[3]
  composite z-score: -0.161
[4]
  composite z-score: 0.674
[5]
  composite z-score: 0.167
[6]
  composite z-score: -0.0685
[7]
  composite z-score: -0.156
[8]
  composite z-score: -0.135
[9]
  composite z-score: 0.652
[10]
  composite z-score: 0.883

## O=C1O[C@H](c2ccccc2)[C@H](c2ccccc2)N2[C@H]1[C@@H](C(=O)NC[C@H](O)c1ccccc1)[C@]1(C(=O)Nc3ccc(C#CC4=CCCCC4)cc31)[C@H]2c1ccccc1OCCO
[1]
  composite z-score: 1.06
[2]
  z-score: -3.16
[3]
  composite z-score: 0.155
[4]
  composite z-score: 1.42
[5]
  composite z-score: 0.944
[6]
  composite z-score: 0.0101
[7]
  composite z-score: 0.328
[8]
  composite z-score: 0.157
[9]
  composite z-score: 1.02
[10]
  composite z-score: 1.7

## OCC1C=C(/C=C/c2ccccc2)CN1Cc1ccccc1Br (stereo not given)
[1]
  composite z-score: -0.119
[2]
  z-score: -1.92
[3]
  composite z-score: 1.14
[4]
  composite z-score: 0.776
[5]
  composite z-score: -0.265
[6]
  composite z-score: 0.0375
[7]
  composite z-score: -0.0553
[8]
  composite z-score: -0.266
[9]
  composite z-score: 0.289
[10]
  composite z-score: 1.12

## O=C1C2C=CC(C(O)c3ccc(-c4ccccc4)s3)N(Nc3ccccc3)C2C(=O)N1c1ccccc1 (stereo not given)
[1]
  composite z-score: 1.47
[2]
  z-score: -0.978
[3]
  composite z-score: -0.44
[4]
  composite z-score: 1.45
[5]
  composite z-score: 0.133
[6]
  composite z-score: 0.105
[7]
  composite z-score: 0.634
[8]
  composite z-score: 1.38
[9]
  composite z-score: 0.537
[10]
  composite z-score: 1.46

## O=C1O[C@@H](c2ccccc2)[C@@H](c2ccccc2)N2[C@@H](c3ccc(OCCO)cc3)[C@]3(C(=O)Nc4ccc(C#CCCO)cc43)[C@@H](C(=O)NC[C@H](O)c3ccccc3)[C@H]12
[1]
  composite z-score: 1.4
[2]
  z-score: -1.25
[3]
  composite z-score: 0.25
[4]
  composite z-score: 0.604
[5]
  composite z-score: 0.174
[6]
  composite z-score: 0.119
[7]
  composite z-score: 0.493
[8]
  composite z-score: -0.398
[9]
  composite z-score: 1.09
[10]
  composite z-score: 1.24

## O=C(NC1CC1)[C@@H]1c2ccccc2C(=O)N(Cc2cc(F)cc(C(F)(F)F)c2)[C@H]1c1ccc(CO)cc1
[1]
  composite z-score: 0.558
[2]
  z-score: -0.509
[3]
  composite z-score: -1.05
[4]
  composite z-score: -0.768
[5]
  composite z-score: -0.628
[6]
  composite z-score: -0.161
[7]
  composite z-score: -0.0709
[8]
  composite z-score: 0.0308
[9]
  composite z-score: 0.0706
[10]
  composite z-score: -0.405

## COc1cc(CO)cc(I)c1O[C@H]1C=C(C(=O)NCCO)C[C@@H](N(C(=O)c2cc3ccccc3oc2=O)C2CCCCCC2)[C@@H]1O
[1]
  composite z-score: -0.914
[2]
  z-score: -0.469
[3]
  composite z-score: -0.0138
[4]
  composite z-score: -0.23
[5]
  composite z-score: -0.769
[6]
  composite z-score: -0.096
[7]
  composite z-score: -0.349
[8]
  composite z-score: -0.267
[9]
  composite z-score: 0.155
[10]
  composite z-score: -0.29

## CCCCN1CC=CC23O[C@@H]4C=CCOC(=O)[C@@H]4[C@H]2C(=O)N(CCCCCCO)[C@@H]3C1=O (stereo not given in full)
[1]
  composite z-score: -0.477
[2]
  z-score: -0.672
[3]
  composite z-score: -1.18
[4]
  composite z-score: -1.01
[5]
  composite z-score: 0.224
[6]
  composite z-score: -0.203
[7]
  composite z-score: -0.138
[8]
  composite z-score: 0.193
[9]
  composite z-score: 1.41
[10]
  composite z-score: -1.35

## CCCC=C(CCC)[C@@H](NC(=O)OCC(C)C)c1ccccc1
[1]
  composite z-score: 0.861
[2]
  z-score: -1.18
[3]
  composite z-score: -0.0453
[4]
  composite z-score: 1.65
[5]
  composite z-score: 0.438
[6]
  composite z-score: 0.806
[7]
  composite z-score: 0.717
[8]
  composite z-score: 1.99
[9]
  composite z-score: 0.226
[10]
  composite z-score: 0.703

## COC(=O)[C@@]1(Cc2ccccc2)[C@H]2c3cc(C(=O)N(C)C)n(Cc4ccc(OC)c(OC)c4)c3C[C@H]2CN1C(=O)c1ccccc1
[1]
  composite z-score: 1.46
[2]
  z-score: -2.35
[3]
  composite z-score: -0.394
[4]
  composite z-score: 1.71
[5]
  composite z-score: 0.873
[6]
  composite z-score: 0.229
[7]
  composite z-score: 0.187
[8]
  composite z-score: 2.35
[9]
  composite z-score: 1.1
[10]
  composite z-score: 1.07

## CC[C@@H]1C=C(C(=O)O)[C@H](c2cccc3ccccc23)N1S(=O)(=O)c1ccc(C)cc1
[1]
  composite z-score: 0.828
[2]
  z-score: 0.0731
[3]
  composite z-score: 0.132
[4]
  composite z-score: 1.45
[5]
  composite z-score: 0.725
[6]
  composite z-score: 0.0742
[7]
  composite z-score: -0.17
[8]
  composite z-score: 0.526
[9]
  composite z-score: 0.909
[10]
  composite z-score: -0.158

## CC(C)(C)OC(=O)CC[C@]1(C(=O)NCCN2CCOCC2)COC(c2ccc(OCCCO)cc2)=N1
[1]
  composite z-score: 1.42
[2]
  z-score: -0.464
[3]
  composite z-score: 0.051
[4]
  composite z-score: 0.762
[5]
  composite z-score: -0.23
[6]
  composite z-score: 0.0559
[7]
  composite z-score: -0.0066
[8]
  composite z-score: 0.951
[9]
  composite z-score: 1.27
[10]
  composite z-score: 0.791

## O=C1OCC=C[C@H]2OC34C=CCN(CCN5CCOCC5)C(=O)[C@H]3N(CCO)C(=O)[C@@H]4[C@@H]12 (stereo not given in full)
[1]
  composite z-score: 0.259
[2]
  z-score: 0.289
[3]
  composite z-score: -0.0919
[4]
  composite z-score: -0.571
[5]
  composite z-score: -0.932
[6]
  composite z-score: -0.223
[7]
  composite z-score: -0.321
[8]
  composite z-score: -0.384
[9]
  composite z-score: 0.0486
[10]
  composite z-score: -0.283

## O=C1C[C@@](C(=O)NCc2ccccc2)(c2ccc([N+](=O)[O-])cc2)[C@@H](c2ccc(CO)cc2)N1CC12CC3CC(CC(C3)C1)C2
[1]
  composite z-score: 1.37
[2]
  z-score: -2.95
[3]
  composite z-score: 0.31
[4]
  composite z-score: 0.35
[5]
  composite z-score: 0.159
[6]
  composite z-score: -0.101
[7]
  composite z-score: -0.512
[8]
  composite z-score: -0.374
[9]
  composite z-score: 0.538
[10]
  composite z-score: 0.766

## CC(c1ccccc1)C(O)C1C=CC2C(=O)N(C)C(=O)C2N1NC(=O)OC(C)(C)C (stereo not given)
[1]
  composite z-score: 0.664
[2]
  z-score: 0.658
[3]
  composite z-score: -0.0606
[4]
  composite z-score: 2.55
[5]
  composite z-score: 0.265
[6]
  composite z-score: 0.0377
[7]
  composite z-score: -0.273
[8]
  composite z-score: 1.54
[9]
  composite z-score: 2.11
[10]
  composite z-score: 1.29

## C=C(CCCC)/C(=C/C[C@H](OC(C)=O)c1ccccc1OCCO)c1cnc2ccccc2c1
[1]
  composite z-score: 0.984
[2]
  z-score: -2.75
[3]
  composite z-score: 0.0641
[4]
  composite z-score: -0.0602
[5]
  composite z-score: -0.796
[6]
  composite z-score: -0.0718
[7]
  composite z-score: -0.0709
[8]
  composite z-score: -0.327
[9]
  composite z-score: 0.469
[10]
  composite z-score: 0.887

## CCOC(=O)C[C@H]1[C@H](OC(=O)c2ccc(-c3ccccc3)cc2)[C@@H](NC(=O)c2ccccc2)c2cc(OCCCO)ccc2N1C(=O)c1ccc2ccccc2n1
[1]
  composite z-score: 1.29
[2]
  z-score: -1.09
[3]
  composite z-score: -0.196
[4]
  composite z-score: 1.2
[5]
  composite z-score: 0.963
[6]
  composite z-score: -0.0643
[7]
  composite z-score: -0.0011
[8]
  composite z-score: 0.176
[9]
  composite z-score: 0.629
[10]
  composite z-score: 0.552
